# Assay results as given in the supplement of paper PMC3334620.
# In all, about 33,000 sequences were measured (“E-score (-0.5 to 0.5)”: median about -0.0014, highest 2% from about 0.25 on). The entries come from a sample that favours the highest values as a whole.
# Biological target: T1, Cad1 (UniProt P24813)
# T1 sequence: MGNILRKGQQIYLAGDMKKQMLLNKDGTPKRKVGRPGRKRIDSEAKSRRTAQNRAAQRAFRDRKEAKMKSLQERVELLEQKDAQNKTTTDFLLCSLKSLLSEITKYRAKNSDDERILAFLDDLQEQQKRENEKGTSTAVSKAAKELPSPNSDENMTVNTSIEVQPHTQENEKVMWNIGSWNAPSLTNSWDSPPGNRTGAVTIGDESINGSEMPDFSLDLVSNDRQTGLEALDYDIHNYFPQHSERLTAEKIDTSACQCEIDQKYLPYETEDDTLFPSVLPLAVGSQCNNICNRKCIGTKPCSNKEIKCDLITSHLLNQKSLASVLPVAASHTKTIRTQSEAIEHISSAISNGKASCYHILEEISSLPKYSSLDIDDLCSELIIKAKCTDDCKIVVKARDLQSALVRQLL
# Assay: PBM E-score (8-mer binding enrichment) (E-score (-0.5 to 0.5)); higher = stronger / more preferred TF binding
# Settings: protein concentration: 100 nM; construct: GST-full length
# Method in brief: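 Using PURExpress in vitro transcription/translation, GST-tagged yeast transcription factors were made in full-length or DNA-binding-domain form. These were applied at about 100-200 nM to double-stranded universal all-10-mer Agilent arrays, and bound protein was detected with fluorescent anti-GST. Scans were normalised with masliner before the Universal PBM Analysis Suite assigned E-scores to ungapped eight-base words pooled with their reverse complements.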
row,Sequence,PBM E-score
1,AGCGCTAA,0.212
2,CGGGTAGA,0.0106
3,CAATCGGA,0.259
4,AAGGTCGT,0.0718
5,GGACAAAA,0.0884
6,CCAACTAG,0.0684
7,GAGAGAAA,0.14
8,ATTATCGC,0.282
9,AGATCAGG,-0.128
10,ATCGGTAG,0.0904
11,CCCCTAAC,-0.15
12,AAACGATA,0.128
13,TAATTATA,0.306
14,ATTTAACA,0.193
15,CTACGGCC,-0.0892
16,ACGTCGGG,-0.269
17,AACTAATC,0.179
18,AATATTCC,0.297
19,CGTGATCA,0.123
20,TCGTTAGA,0.0445
21,TTACCTAA,0.334
22,AAATTTAT,0.171
23,AAGACCTT,-0.0766
24,ATTACGTA,0.392
25,CTCAGGCA,0.034

row,Sequence,PBM E-score
1,ACTGCGCG,0.0621
2,ACTACATA,0.0142
3,ACCCGCGA,0.0834
4,GAGCCCAC,-0.1
5,AAGTTGGC,-0.125
6,CGTGCGAA,0.036
7,CCGAAACA,0.0714
8,CAAACTAC,-0.0121
9,CGTACACG,0.0454
10,GGAAAAGA,-0.191
11,TAGAGTCA,-0.321
12,CGATACAA,0.0958
13,TAATCGGA,0.152
14,CGATCACG,0.273
15,ACGGCATA,0.16
16,AAATTTGG,0.075
17,ACTTACAC,-0.0153
18,CAAAATTA,0.187
19,GCGTCGAC,0.252
20,AGGTACAT,-0.172
21,GTTACAAA,0.223
22,AACGGAAG,0.114
23,CATTTTTC,0.124
24,ACTTCGCG,0.216
25,ACGATCGA,0.254

row,Sequence,PBM E-score
1,CCCGCCTA,0.0947
2,TCTTAACA,0.0995
3,AACGCGCG,0.282
4,CACCTAGA,-0.156
5,CCTCAATC,0.0973
6,GCTTACCC,0.034
7,AATTAATG,0.242
8,ACATATTA,0.317
9,ACACCAAG,-0.0199
10,ACGCGCTA,0.109
11,CTTATTTC,0.304
12,CGAAATCC,0.0502
13,CTGATTTA,0.0612
14,GTTGTTAA,0.259
15,CCGGAGAC,0.036
16,CTCGCTCA,0.138
17,GCTGATAA,0.161
18,GTTGACAA,0.166
19,GCATGACA,0.0476
20,AATTATCA,0.266
21,CACAGCGA,0.133
22,ATGCATCG,0.114
23,GAGGTCGA,-0.153
24,AGCGGACC,-0.113
25,AATTGATA,0.206

row,Sequence,PBM E-score
1,ATTATTCG,0.195
2,CATATTCG,0.129
3,CTAATATA,0.239
4,CCAGAAGC,-0.248
5,AGAATTCA,0.126
6,ACGAAAGC,0.00748
7,AAACATAC,-0.123
8,AATATAGC,0.0229
9,AATAAAAA,0.264
10,CATATCAG,-0.00093
11,AAGACAAC,0.336
12,AACGATAT,0.271
13,CAAGCACG,0.152
14,TACCACTA,-0.0282
15,AATTCCAC,0.111
16,AAAGGACA,-0.0819
17,AGCATATC,0.025
18,AACTTGGG,-0.0849
19,GATTACAC,0.156
20,ACGTAATG,0.147
21,CGGACGAA,0.274
22,CTTAATAA,0.383
23,AATAAAAG,0.0174
24,GCGTTAAC,0.257
25,CCAATTGC,-0.114

row,Sequence,PBM E-score
1,CACAGGAC,-0.0449
2,ATGAATAG,0.0469
3,GATCGCGC,0.118
4,CGAGCGTA,0.0172
5,GACCGATC,-0.128
6,AAATTCAC,0.0164
7,CAACGATA,0.174
8,CTATTAAA,0.00283
9,GATCAGCA,0.141
10,ACTGTAGC,-0.136
11,GACTGATC,-0.075
12,ATAGTTCA,0.0339
13,GTATATAA,0.182
14,CTTCATGA,0.207
15,AAAATGGA,0.267
16,GCACAAAA,0.18
17,CCCGCCGG,-0.00326
18,ACCAGGCA,-0.169
19,CAGTCTGA,0.0314
20,CGAAAAGA,0.28
21,ACGGAAAT,0.288
22,TGTAGAAA,-0.18
23,ACTGCATC,-0.00501
24,CGGCTTTA,-0.151
25,ACGATCGG,0.0625

row,Sequence,PBM E-score
1,GCCCCAGA,-0.158
2,AAGCGCGC,0.276
3,ATTATTCC,0.131
4,AGATTACC,0.107
5,CCCTAACC,-0.157
6,CGTAATCA,0.336
7,CGCGCGCC,0.254
8,ACTAGAGA,-0.224
9,CAGCAATA,0.188
10,ATGGCCAT,0.252
11,ACAACTAT,0.0919
12,ACTTATTA,0.192
13,GGACGTCA,-0.159
14,GACATTCC,-0.0262
15,GATACACA,0.0908
16,CAACTAGG,0.079
17,GTGACCAA,0.0231
18,GTATTACA,0.234
19,ATGCGCAG,-0.0137
20,AAATAATC,0.198
21,GACGAAAA,0.297
22,ATATTAAT,0.368
23,GGCGCACA,0.00969
24,ATTAAAAA,0.221
25,AAACATAA,-0.131

row,Sequence,PBM E-score
1,ATTAAAAT,0.253
2,ATTCGCAC,0.00983
3,AAGAACCA,-0.00253
4,AATATTAT,0.194
5,ATTCGCGC,0.17
6,ATAATTCG,0.168
7,CAGGTTAC,-0.0155
8,ATTAATTA,0.263
9,ACAGCTAT,-0.0503
10,AATCCGGC,0.104
11,AATTGATC,-0.0161
12,ACTAAAAC,0.116
13,AGTTCATC,0.0446
14,ATACCTAA,0.227
15,ACATATTG,0.0269
16,AAAAGTAA,0.265
17,CTAATTAA,0.147
18,ACTTACTA,0.184
19,AATAACGC,-0.0922
20,ATTATCAG,-0.0126
21,CCTAGTCA,-0.0765
22,AATTCCAG,0.257
